Values joined by “and” are separate entries in the source; they are usually repeats but may differ in a detail not shown here. Identical values can stand only once. The panel holds about 83,000 compounds, 20% with a hit somewhere; the sample as a whole holds those more often.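 Interpretation: 100, growth as untreated; towards 0, rising growth inhibition; 0, no net growth; 0 to -100, cell death. Compounds scoring below 10 were considered active.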 Unmarked numbers belong to inactive results. Active and inactive are the calls of the source.

Data on 32 molecules can be found in PubChem BioAssay (NCI).

For this assay, the system named is UACC-257 melanoma. In words: NCI-60 one-dose screen, 48 h (100 = growth as untreated, 0 = no growth, -100 = all killed). The conditions noted are these: 10 µM unless noted.
On to `C[n+]1c(/C=C/c2ccc([N+](=O)[O-])cc2)ccc2ccccc21`, for which the growth was 106%.
For `c1ccc2c(c1)Nc1cc3ccccc3cc1N2`, the growth was 37.4%.
As to `CCOC(=O)/C(=C\c1ccc(-c2ccccc2)cc1)C(C)=O`, the growth was 120%.
To `NC(N)=N/N=C/c1ccc([N+](=O)[O-])o1` belongs 67.1%; to `CCCCCCCCCCCCCCCC[N+](C)(CCO)Cc1cnc[nH]1` (configuration not stated), -34.5% (active).
For the molecule `COC(=O)c1nc(=S)[nH]c(C(=O)OC)c1C(=O)c1ccc2ccccc2c1`, the growth was 112%.
With `CCC(=O)Sc1ccccc1C(=O)Nc1ccc(Cl)cc1`, the growth was 94.7%.
With `Cc1ccnc(NC(c2ccccc2)c2ccc3cccnc3c2O)c1` (configuration not stated), the growth is 41.7%.
For the molecule `CC1SC(=S)N(c2ccc(Cl)cc2)C1=O` (configuration not stated), the growth is 97.9%.
Take `CCN1/C(=C\c2cc[n+](CC)c3ccccc23)C=Cc2ccccc21`: the growth is -1.1% (active).
For `Cc1ccc(C(=Nc2ccccc2)N=P(c2ccccc2)(c2ccccc2)c2ccccc2)cc1`, the growth is -17.3% (active).
Consider `CC(C)(C)c1ccc(O)c(C2CCCCC2)c1`, for which the growth was 86.6%.
For `Cc1ccc(NS(=O)(=O)c2ccc(C)cc2)cc1` the value was 89.8% and 77.2%; for `O=C(O)C1C2CC3C(OC(=O)C31)C2Br` (configuration not stated), 82.7% and 95%.
Regarding `C=CCOc1ccc(N=NC(C#N)C#N)cc1`, the growth was 42.1%.
To `CN(C)c1ccc(C(=C2C=CC(=[N+](C)C)C=C2)c2ccc(N(C)C)cc2)cc1` (tested in a mixture with another compound) belongs -67.4% (active).
With `O=C(/C=C\c1cc(Br)ccc1O)/C=C/c1cc(Br)ccc1O`, the growth is -16.7% (active).
Consider `CC(C)c1ccc2nc3ccc(C(=O)NCCN4CCN(c5ccccc5)CC4)cn3c(=O)c2c1`, for which the growth is 60.2%.
To `O=C(/C=C/C=C/c1ccccc1)c1ccco1` belongs 108%; to `CC1(C)CC([P+](c2ccccc2)(c2ccccc2)c2ccccc2)=NN1`, 2.89% (active); to `COC(=O)[C@@]12OC[C@]34[C@H]([C@@H](O)[C@@H]1O)[C@@]1(C)[C@H](O)C(=O)C=C(C)[C@@H]1C[C@H]3OC(=O)C(OC(C)=O)[C@@H]24` (some centres not stated), -54.4% (active).
As for `Cc1c2ccccc2c(C)c2c1ccc1ccccc12`, the growth is 94.7%.
On to `S=C(N/N=C/c1ccccn1)Nc1ccccn1`, for which the growth was -14.9% (active).
For `CN(C)C(=O)SC1=C(c2c(Cl)cccc2Cl)C(=O)c2ccccc21` the value was 48.8%.
For `CCC(CC)COC(=O)c1ccc(O)c(O)c1` the value was 86.4%; for `CC1=CC(O)C2CC1C2(C)C` (configuration not stated), 95.9% and 110%.
Consider `COc1cc(/C=C(/C)C[N+](=O)[O-])ccc1O`, for which the growth was 33.5%.
Regarding `NC1=CC(=O)c2ccccc2C1=O`, the growth is 69%.
To `CCN(CC)CCOc1ccc(-c2nc3cc(Cl)ccc3s2)cc1` belongs -36.2% (active).
With `CCOc1ccc(-c2nc3ccc(-c4nc5ccc(N6CCN(C)CC6)cc5[nH]4)cc3[nH]2)cc1`, the growth is -64.8% (active).
To `CNC(=O)N/N=C/c1ccc([N+](=O)[O-])o1` belongs 87.8%.
On to `N#CSCc1ccc(CSC#N)c(Cl)c1`, for which the growth is 67.6%.
